An excerpt weighted towards active compounds, which were near 6.7% of everything screened.
SW480 rereplic = inducers of DNA re-replication in SW480 colon cancer cells; SW480 DNA re-replication, Hoechst DNA content imaging, 48 h; Potency, µM (doses to about 46.1 µM), without a hit: top-dose re-replication activation, most hits filed as activators; 1.8% of 340,000 active; AID 624297; further: % of control where 0% means no effect; nearly all actives have a fitted effect of over 55% in size
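Compounds, transferred as 23 nL by pin tool, were incubated with cells for 48 hr; DNA content per nucleus was then quantified by Hoechst staining and fluorescence plate imaging.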
KB-3-1 cytotox = kills parental KB-3-1 adenocarcinoma cells | KB-3-1 viability, CellTiter-Glo ATP luminescence, 72 h | Potency, µM (top dose mostly 46.1 µM), actives largely listed as cytotoxic | 1.4% of 400,000 active | AID 1347075; further: on the % scale 0 is the no-effect control and ±100 the full control effect; nearly all actives have a fitted effect of over 60% in size
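Here the drug-naive KB-3-1 line serves as comparator for MDR sub-line selectivity; cells received compound titrations, 72 h at 37 °C, then CellTiter-Glo readout.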
MCF10A rerep = induces DNA re-replication in MCF 10a normal breast cells; 2.9% of 350,000 active; Potency, µM (highest dose often 46.1 µM), for the others: top-dose activity, positive = re-replication, hits mostly activators; MCF 10A DNA re-replication, Hoechst nuclear intensity, 48 h; further: % of control where 0% means no effect; nearly all actives have a fitted effect of over 50% in size
PINK1 expr mod = PINK1 expression modulation. PINK1 immunofluorescence, high-content cytometry, 24 h. Potency, µM (highest dose often 76.6 µM), without a hit: top-dose activation (PINK1 increase), most hits filed as activators. 0.2% of 410,000 active. AID 624263; active means well fitted activation curve with a large enough effect; inconclusive means small, poorly fitted or top-dose-only effect; cell line not stated here; further: % of control where 0% means no effect; nearly all actives have a fitted effect of over 65% in size
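A stable cell line was treated with compounds at 5 concentrations for 24 hours, with CCCP as control. PINK1 levels and mitochondrial localization were measured by immunofluorescence with mitochondrial, cell and nuclear markers after fixation, read by laser-scanning cytometry.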
KB-V1 MDR tox = kills drug-selected multidrug resistant KB-V1 cells. 3.4% of 400,000 active. AID 1347076. KB-V1 MDR cells viability, CellTiter-Glo, 72 h. Potency, µM (highest dose often 46.1 µM), hits mostly cytotoxic; further: on the % scale 0 is the no-effect control and ±100 the full control effect; nearly all actives have a fitted effect of over 60% in size
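Readout: CellTiter-Glo luminescence, 10 min after addition. Cells: KB-V1 MDR subline, 72 h at 37 degrees C with compound. Analysis: corrected, normalized data fitted to concentration-effect curves.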
* = called active by the depositor; i = inactive; u = inconclusive; x = not tested or not shown; ! = not confirmed by another sample; [ ] = dose if it differs, or a comment. Unless noted, the call rests on the fitted dose curve; in most records, active means well fitted curve in the direction sought with a large enough effect; inconclusive means small, poorly fitted or top-dose-only effect, or another doubt; inactive means no such curve, though single readings can be large; an effect the other way counts as inactive or inconclusive. Potency means the concentration at half of the fitted maximal effect.

SMILES	SW480 rereplic	KB-3-1 cytotox	MCF10A rerep	PINK1 expr mod	KB-V1 MDR tox
CCOc1cc(S(=O)(=O)NC2CC2)c(OCC)cc1-n1cnnn1	-11%	i	16%	-2%[38.3 µM]	15µM*
CCOC(=O)c1sc(Nc2nc(C)cc(C)n2)nc1C	u	u	u	3%	9.2µM*
CCOc1ccc(S(=O)(=O)Nc2cc(OC)ccc2OC)cc1	0.41µM*	0.1µM*	u	2%	0.41µM*
CCCN1CCOC(CC(=O)Nc2ccc([N+](=O)[O-])cc2)C1=O (stereo not drawn)	1%	i	0%	0%	i
Cc1cc(=O)[nH]c2ccc(Cl)cc12	-3%	2.3µM*	0%	-1%	u
CCc1nnc(NC(=O)Nc2ccc(Cl)cc2)s1	-3%	i	7%	1%	i
Cc1ccc(C(=O)/C=C/c2cn(CC(O)CN3CCOCC3)c3ccccc23)cc1 (stereo not drawn)	21µM*	u	13µM*	0%	i
CCCn1c(=O)c2sccc2n2c(CCCC(=O)Nc3ccc(Oc4ccccc4)cc3)nnc12	x	x	x	1%	x
O=C(c1ccc2c(c1)N(Cc1ccccc1)C(=O)c1ccccc1S2(=O)=O)N1CCOCC1	x	x	x	0%	x
COC(=O)c1ccccc1S(=O)(=O)N(Cc1ccco1)Cc1cc2cc(OC)ccc2[nH]c1=O	0%	i	-2%	-2%[38.3 µM]	8.2µM*
CCn1ccnc1C(O)c1ccccc1OC (stereo not drawn)	18µM*	i	13µM*	1%	i
C=CCN1C(=O)c2ccccc2Sc2ccc(C(=O)N3CCN(C)CC3)cc21	-4%	i	-2%	3%	9.2µM*
CCN(Cc1ccccc1)C(=O)Cn1c(C(C)O)nc2ccccc21 (stereo not drawn)	-32%	i	0.73µM*	3%	i
COc1ccccc1N1CCN(C(=O)c2oc3ccc(Br)cc3c2C)CC1	u	10µM*	16µM*	5%	13µM*
CCOc1ccc(C2CC(=O)NC3=C2C(=O)CCC3)cc1 (stereo not drawn)	-4%	i	-2%	0%	i
O=C(O)c1ccccc1-c1cn2cc(Cl)ccc2n1	-46%	i	5%	2%	i
COc1ccc(C(=O)N2CCn3c2nc2ccccc23)cc1	-5%	i	19%	1%	i
CN1CCN(C(=O)c2ccc(N(Cc3ccc(Cl)cc3)S(C)(=O)=O)cc2)CC1	u	i	5.8µM*	3%[38.3 µM]	i
Cc1cc2nc(-c3ccccc3Br)n(/C=C(\c3ccccc3)n3c(=O)[nH]c4ccccc43)c2cc1C	x	i	x	3%	i
COc1ccc(C(C)=O)cc1COc1ccccc1[N+](=O)[O-]	-2%	i	0%	2%	i
CC(C)(C)[C@H](N)C(=O)N[C@H]1CCC2C3CC=C4C[C@@H](O)CC[C@]4(C)C3CC[C@@]21C (stereo partly drawn)	4.6µM*	u	16µM*	-7%	u
O=C(NCCCN1CCOCC1)c1ccc(Sc2cccc(Cl)c2)c([N+](=O)[O-])c1	-9%	u	20%	5%	21µM*
CCOc1ccccc1N(C(=O)c1snc(C(N)=O)c1N)C(C(=O)NC1CCCC1)c1cccs1 (stereo not drawn)	u	i	u	2%	u
CCC(C)Sc1nc2c(cnn2-c2ccc(C)c(C)c2)c(=O)[nH]1 (stereo not drawn)	1%	i	-1%	2%	i
O=C(Nc1cccnc1)c1cc2c(ccc3ccccc32)o1	-4%	u	12%	-3%	13µM*
SMILES	SW480 rereplic	KB-3-1 cytotox	MCF10A rerep	PINK1 expr mod	KB-V1 MDR tox
COc1ccc(C(=O)NCCc2c[nH]c3ccc(OC)cc23)cc1	-9%	i	4%	-1%	i
CCOC(=O)N1CCN(Cc2cc(Cl)c3cccnc3c2O)CC1	4.6µM*	u	u	8%	i
Cc1cccc(NC(=O)c2cc(-c3ccccn3)nc3ccccc23)c1C	16%	u	u	3%	10µM*
Cc1cc(/C=C/c2ccnc3ccccc23)ccc1N	x	u	x	3%	23µM*
CC(C)(C(=O)O)c1ccc(C(O)CCCN2CCC(C(O)(c3ccccc3)c3ccccc3)CC2)cc1 (stereo not drawn)	-55%	x	-2%	0%	x
COC(=O)[C@@H]1CCCN1Cc1ccc2c(c1)CN(Cc1ccccc1F)CCO2	x	x	x	0%	x
CCSC(C)CC1CC(=O)CC(=O)C1 (stereo not drawn)	-9%	i	-3%	7%	i
O=C(Nc1ccc(Br)cc1)c1ccc2c(c1)OCO2	u	i	15%	9%	i
O=C(Nc1cc(Oc2ccc(Cl)cc2)cc([N+](=O)[O-])c1)c1ccco1	0%	i	16µM*	u	i
COc1ccc(N2C(=O)CC(c3cc(OC)c(OC)c(OC)c3)CC2=O)cc1	u	i	u	4%	i
CCCCCCn1c(SCC(=O)OC)nc2c1c(=O)[nH]c(=O)n2C	-9%	i	0%	-2%	i
Cc1nc2ccccc2c(=O)n1/N=C/c1c(O)ccc2ccccc12	2.9µM*	i	13%	13%	i
Cc1cccc(-c2ncc(CN3CCN(C4CCCC4)C(CCO)C3)cn2)c1 (stereo not drawn)	u	i	14%	-1%	u
CC(C)CCn1c(=O)c2cccnc2n(CC(=O)Nc2ccccc2)c1=O	x	i	x	-1%	i
COc1ccc(CNC(=O)c2cc3ccccc3o2)cc1OC	13%	i	-1%	1%	8.2µM*
CCC(C)NC(=O)CSC1=Nc2ccccc2C2=NC(c3ccccc3)C(=O)N12 (stereo not drawn)	-11%	i	0%	2%	16µM*
[N-]=[N+]=NC(c1ccccc1)C(NC(=O)c1cc(C(F)(F)F)cc(C(F)(F)F)c1)c1ccccc1 (stereo not drawn)	x	u	x	5%	i
Cc1nc(N2CCOCC2)c2c(C(=O)N3CCN(c4ccccc4F)CC3)c(C)oc2n1	x	x	x	7%	x
CCCN(CCC)S(=O)(=O)c1ccc(C(=O)N2CCCc3ccccc32)cc1	u	u	23µM*	1%[38.3 µM]	u
N=c1ccn(Cc2cccc(Cl)c2)cc1	-5%	u	u	6%	u
COc1ccc(N=Cc2c(O)c3ccccc3n2C(C)=O)cc1	3%	i	u	25µM*	u
COC(=O)c1c(-c2ccc3ccccc3c2)csc1NC(=O)Cc1ccc(OC)c(OC)c1	u	u	u	5%	15µM*
Cc1cc(Br)c(Oc2cc(NN3CCCCC3)c([N+](=O)[O-])cc2[N+](=O)[O-])c(Br)c1	-3%	i	1%	0%	i
CC(C)CNC(=O)c1c(N)n(/N=C/c2ccccn2)c2nc3ccccc3nc12	u	i	18µM*	4%	i
Nc1c(C(=O)NCc2ccco2)c2nc3ccccc3nc2n1CCc1ccccc1	7.3µM*	i	1.8µM*	3%	u
c1ccc(CCc2nnc3n2CCN(Cc2ccc4ccccc4n2)CC3)cc1	x	x	x	2%	x
Fc1ccc(-c2nc3ccc(Br)cn3c2Cc2ccccc2)cc1	x	21µM*	x	13%	i

Screens from PubChem BioAssay.
